# Source: the supplement of paper PMC8728848
# Many of the other results were omitted from the sample, so the strongest signals are more common in it than they were.
# B1: Langerin (Homo sapiens), Q9UJ71 (protein)
# chain: STLNAQIPELKSDLEKASALNTKIRALQGSLENMSKLLKRQNDILQVVSQGWKYFKGNFYYFSLIPKTWYSAEQFCVSRNSHLTSVTSESEQEFLYKTAGGLIYWIGLTKAGMEGDWSWVDDTPFNKVQSARFWIPGEPNDAGNNEHCGNIKAPSLQAWNDAPCDITFLFICKRPYVPSEP
# Experiments:
# Assay in all cases: glycan array binding signal (z-score within array); higher = stronger binding
# Conditions in all cases: glycan notation: IUPAC condensed, linker removed; mutation: N288D, K313I
# [1] = biological target: Fuc(a1-2)Gal(b1-3)GlcNAc(b1-3)[Fuc(a1-2)Gal(b1-3)GlcNAc(b1-6)]GalNAc
# Method in brief: (§1)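 Glycan array data came from 3228 arrays in the Consortium for Functional Glycomics database, and only arrays with an available protein sequence were kept. Glycan names were put into IUPAC-condensed notation, and columns mapping to the same glycan were averaged. The binding signal is a within-array Z-score, averaged across arrays of one protein sequence run at different concentrations or buffers and across linkers. A negative Z-score can be read as non-binding.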
# [2] = biological target: Fuc(a1-2)Gal(b1-3)GlcNAc(b1-3)[Gal(b1-4)GlcNAc(b1-6)]Gal(b1-4)Glc
# Method in brief: as §1
# [3] = biological target: Fuc(a1-2)Gal(b1-4)Fuc(a1-3)]GlcNAc(b1-2)Man(a1-3)[Fuc(a1-2)Gal(b1-4)[Fuc(a1-3)]GlcNAc(b1-2)Man(a1-6)]Man(b1-4)GlcNAc(b1-4)GlcNAc
# Method in brief: as §1
# [4] = biological target: Fuc(a1-2)Gal(b1-4)GlcNAc(b1-2)Man(a1-3)[Fuc(a1-2)Gal(b1-4)GlcNAc(b1-2)Man(a1-6)]Man(b1-4)GlcNAc(b1-4)GlcNAc
# Method in brief: as §1
# [5] = biological target: Fuc(a1-2)Gal6S(b1-3)GlcNAc
# Method in brief: as §1
# [6] = biological target: Fuc(a1-2)[GalNAc(a1-3)]Gal(b1-3)GlcNAc(b1-6)GalNAc
# Method in brief: as §1
# [7] = biological target: Fuc(a1-2)[GalNAc(a1-3)]Gal(b1-4)GlcNAc
# Method in brief: as §1
# [8] = biological target: Fuc(a1-2)[GalNAc(a1-3)]Gal(b1-4)GlcNAc(b1-3)GalNAc
# Method in brief: as §1
# [9] = biological target: Fuc(a1-2)[GalNAc(a1-3)]Gal(b1-4)[Fuc(a1-3)]GlcNAc(b1-3)GalNAc
# Method in brief: as §1
# [10] = biological target: Fuc(a1-2)[GalNAc(a1-4)]Gal(b1-4)GlcNAc
# Method in brief: as §1
# [11] = biological target: Fuc(a1-3)[Gal3S(b1-4)]GlcNAc
# Method in brief: as §1
# [12] = biological target: Gal(a1-3)Gal(b1-3)GlcNAc(b1-6)GalNAc
# Method in brief: as §1
# [13] = biological target: Gal(a1-3)Gal(b1-3)[Fuc(a1-4)]GlcNAc(b1-2)Man(a1-3)[Gal(a1-3)Gal(b1-3)[Fuc(a1-4)]GlcNAc(b1-2)Man(a1-6)]Man(b1-4)GlcNAc(b1-4)GlcNAc
# Method in brief: as §1
# [14] = biological target: Gal(b1-3)GalNAc(a1-3)[Fuc(a1-2)]Gal(b1-4)Glc
# Method in brief: as §1
# [15] = biological target: Gal(b1-3)GlcNAc(b1-3)Gal(b1-4)GlcNAc(b1-2)[Gal(b1-3)GlcNAc(b1-3)Gal(b1-4)GlcNAc(b1-6)]Man(a1-6)[Gal(b1-3)GlcNAc(b1-3)Gal(b1-4)GlcNAc(b1-2)Man(a1-3)]Man(b1-4)GlcNAc(b1-4)[Fuc(a1-6)]GlcNAc
# Method in brief: as §1
# [16] = biological target: Gal(b1-3)GlcNAc(b1-3)Gal(b1-4)GlcNAc(b1-3)Gal(b1-4)GlcNAc(b1-2)[Gal(b1-3)GlcNAc(b1-3)Gal(b1-4)GlcNAc(b1-3)Gal(b1-4)GlcNAc(b1-6)]Man(a1-6)[Gal(b1-3)GlcNAc(b1-3)Gal(b1-4)GlcNAc(b1-3)Gal(b1-4)GlcNAc(b1-2)Man(a1-3)]Man(b1-4)GlcNAc(b1-4)[Fuc(a1-6)]GlcNAc
# Method in brief: as §1
# [17] = biological target: Gal(b1-3)[Neu5Ac(a2-6)]GalNAc
# Method in brief: as §1
# [18] = biological target: Gal(b1-4)GlcNAc(b1-2)Man(a1-3)[GlcNAc(b1-4)][Gal(b1-4)GlcNAc(b1-2)Man(a1-6)]Man(b1-4)GlcNAc(b1-4)GlcNAc
# Method in brief: as §1
# [19] = biological target: Gal(b1-4)GlcNAc(b1-2)[Gal(b1-4)GlcNAc(b1-4)]Man(a1-3)[Gal(b1-4)GlcNAc(b1-2)[Gal(b1-4)GlcNAc(b1-6)]Man(a1-6)]Man(b1-4)GlcNAc(b1-4)GlcNAc
# Method in brief: as §1
# [20] = biological target: Gal3S(b1-4)[Fuc(a1-3)]GlcNAc6S
# Method in brief: as §1
# Gal3S4S(b1-4)GlcNAc = biological target: Gal3S4S(b1-4)GlcNAc
# Method in brief: as §1
# Gal3S6S(b1-4)GlcNAc = biological target: Gal3S6S(b1-4)GlcNAc
# Method in brief: as §1
# GalNAc(b1-3)Gal = biological target: GalNAc(b1-3)Gal
# Method in brief: as §1
# [21] = biological target: GalNAc(b1-4)GlcNAc(b1-2)Man(a1-3)[GalNAc(b1-4)GlcNAc(b1-2)Man(a1-6)]Man(b1-4)GlcNAc(b1-4)GlcNAc
# Method in brief: as §1
# GalNAc(b1-6)GalNAc = biological target: GalNAc(b1-6)GalNAc
# Method in brief: as §1
# [22] = biological target: GalNAc3S(b1-4)[Fuc(a1-3)]GlcNAc
# Method in brief: as §1
# [23] = biological target: GlcNAc(a1-4)Gal(b1-4)GlcNAc(b1-3)Gal(b1-4)Glc
# Method in brief: as §1
# [24] = biological target: GlcNAc(a1-6)Gal(b1-4)GlcNAc
# Method in brief: as §1
# [25] = biological target: GlcNAc(b1-2)Man(a1-3)[GlcNAc(b1-4)][GlcNAc(b1-2)Man(a1-6)]Man(b1-4)GlcNAc(b1-4)[Fuc(a1-6)]GlcNAc
# Method in brief: as §1
# [26] = biological target: GlcNAc(b1-2)[GlcNAc(b1-4)]Man(a1-3)[GlcNAc(b1-2)Man(a1-6)]Man(b1-4)GlcNAc(b1-4)GlcNAc
# Method in brief: as §1
binder,measurement,setting,value
B1,glycan array binding signal (z-score),[1],0.215
same,glycan array binding signal (z-score),[2],-0.246
same,glycan array binding signal (z-score),[3],-0.237
same,glycan array binding signal (z-score),[4],-0.023
same,glycan array binding signal (z-score),[5],-0.321
same,glycan array binding signal (z-score),[6],0.089
same,glycan array binding signal (z-score),[7],-0.27
same,glycan array binding signal (z-score),[8],-0.041
same,glycan array binding signal (z-score),[9],1.92
same,glycan array binding signal (z-score),[10],-0.285
same,glycan array binding signal (z-score),[11],0.041
same,glycan array binding signal (z-score),[12],10.4
same,glycan array binding signal (z-score),[13],-0.042
same,glycan array binding signal (z-score),[14],-0.171
same,glycan array binding signal (z-score),[15],5.7
same,glycan array binding signal (z-score),[16],7.74
same,glycan array binding signal (z-score),[17],-0.085
same,glycan array binding signal (z-score),[18],-0.237
same,glycan array binding signal (z-score),[19],-0.351
same,glycan array binding signal (z-score),[20],-0.1
same,glycan array binding signal (z-score),Gal3S4S(b1-4)GlcNAc,-0.333
same,glycan array binding signal (z-score),Gal3S6S(b1-4)GlcNAc,-0.209
same,glycan array binding signal (z-score),GalNAc(b1-3)Gal,-0.289
same,glycan array binding signal (z-score),[21],-0.176
same,glycan array binding signal (z-score),GalNAc(b1-6)GalNAc,-0.255
same,glycan array binding signal (z-score),[22],0.095
same,glycan array binding signal (z-score),[23],-0.192
same,glycan array binding signal (z-score),[24],-0.229
same,glycan array binding signal (z-score),[25],1.18
same,glycan array binding signal (z-score),[26],0.028
